In the supplement of paper PMC10849652:
About 7,900 targets were measured; listed, in parts, are those with a hit and a random draw of the rest. About 0.6% of all pairs of compound and target were hits. Unmarked numbers belong to inactive results.

Legend:
Assay in all cases: log2 fold change, soluble protein after heating vs DMSO (PISA); higher = thermal stabilisation; K562 cells, 10 uM, 30 min; active = over 0.2 and 3.5 SD of the protein, either way, in both replicates (recomputed)
[1] = compound: CS(=O)(=O)c1ccc(-c2cnc(N)c(C(=O)Nc3ccccc3)n2)cc1
Procedure, shortened: (§1)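 K562 cells at 2×10^6 cells/mL were treated for 30 min with 10 μM compound, and aliquots were heated for 3 min over 48°C-58°C before pooling. Extraction used PBS with 0.5% NP-40 at 4°C, and soluble protein was the supernatant after 21,000xg for 90 min, measured by TMTpro 16plex LC-MS/MS with channel sums equalised. Thermal stability values, relative to control samples and from duplicates, are log2 fold changes.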

[2] = compound: C[C@@H](Oc1cc(-c2cnn(C3CCNCC3)c2)cnc1N)c1c(Cl)ccc(F)c1Cl [crizotinib]
Procedure, shortened: as §1

[3] = compound: C[C@@H]1COCCN1C2=NC(=NC(=C2)C3(CC3)S(=O)(=O)C)C4=C5C=CNC5=CC=C4
Procedure, shortened: as §1

[4] = compound: C[C@H](C1=CC=C(C=C1)C(=O)NC2=C3C=CNC3=NC=C2)N
Procedure, shortened: as §1

[5] = compound: C[C@H](Nc1ncnc2nc[nH]c12)c1cc2cccc(Cl)c2c(=O)n1-c1ccccc1 [duvelisib]
Procedure, shortened: as §1

[6] = compound: Cc1cc(Nc2cc(CN3CCOCC3)c3nc(C)c(Cc4ccc(Cl)cc4F)n3n2)n[nH]1 [gandotinib]
Procedure, shortened: as §1

[7] = compound: Cc1cc(Nc2cc(N3CCN(C)CC3)nc(Sc3ccc(NC(=O)C4CC4)cc3)n2)n[nH]1 [tozasertib]
Procedure, shortened: as §1

[8] = compound: Cc1cc(SCc2sc(-c3ccc(C(F)(F)F)cc3)nc2C)ccc1OCC(=O)O
Procedure, shortened: as §1

[9] = compound: Cc1ccc(-n2nc(C(C)(C)C)cc2NC(=O)Nc2ccc(OCCN3CCOCC3)c3ccccc23)cc1 [doramapimod]
Procedure, shortened: as §1

[10] = compound: Cc1ccc(C(=O)N(CCCN)[C@@H](c2nc3cc(Cl)ccc3c(=O)n2Cc2ccccc2)C(C)C)cc1 [ispinesib]
Procedure, shortened: as §1

Sequence of UniProt Q6QNY0 (Q6QNY0 whole entry, looked up): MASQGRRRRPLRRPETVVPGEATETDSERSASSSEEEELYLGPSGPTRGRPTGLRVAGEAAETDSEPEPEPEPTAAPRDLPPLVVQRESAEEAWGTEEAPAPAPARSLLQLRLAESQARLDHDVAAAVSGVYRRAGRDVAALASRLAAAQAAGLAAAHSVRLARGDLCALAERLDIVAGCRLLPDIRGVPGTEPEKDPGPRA
Sequence of UniProt Q9UBL3 (Q9UBL3 whole entry, looked up): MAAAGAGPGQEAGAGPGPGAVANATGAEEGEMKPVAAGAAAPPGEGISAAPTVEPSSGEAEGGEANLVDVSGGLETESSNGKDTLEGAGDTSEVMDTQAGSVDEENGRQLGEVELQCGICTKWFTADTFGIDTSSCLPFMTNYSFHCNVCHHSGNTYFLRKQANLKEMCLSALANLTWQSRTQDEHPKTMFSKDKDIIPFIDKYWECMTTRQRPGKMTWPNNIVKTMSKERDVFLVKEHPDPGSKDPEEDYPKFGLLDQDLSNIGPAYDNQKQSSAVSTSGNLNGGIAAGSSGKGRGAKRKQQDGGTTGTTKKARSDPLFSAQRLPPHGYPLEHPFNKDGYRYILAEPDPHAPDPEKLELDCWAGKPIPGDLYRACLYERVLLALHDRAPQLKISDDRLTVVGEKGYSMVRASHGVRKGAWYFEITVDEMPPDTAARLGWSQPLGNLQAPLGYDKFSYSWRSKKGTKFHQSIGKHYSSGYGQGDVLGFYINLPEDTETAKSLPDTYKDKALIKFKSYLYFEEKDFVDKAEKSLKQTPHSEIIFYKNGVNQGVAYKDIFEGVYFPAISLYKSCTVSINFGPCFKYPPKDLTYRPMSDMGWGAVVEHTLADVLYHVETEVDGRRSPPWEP
Sequence of UniProt Q9BR61 (Q9BR61 whole entry, looked up): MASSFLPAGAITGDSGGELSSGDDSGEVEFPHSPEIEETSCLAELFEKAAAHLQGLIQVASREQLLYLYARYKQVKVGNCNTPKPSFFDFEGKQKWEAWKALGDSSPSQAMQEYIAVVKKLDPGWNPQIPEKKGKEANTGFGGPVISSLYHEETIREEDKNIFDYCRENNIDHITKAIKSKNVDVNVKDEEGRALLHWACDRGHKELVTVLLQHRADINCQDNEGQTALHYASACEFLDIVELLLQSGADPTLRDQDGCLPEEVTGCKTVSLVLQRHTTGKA
Sequence of UniProt O75882 (O75882 whole entry, looked up): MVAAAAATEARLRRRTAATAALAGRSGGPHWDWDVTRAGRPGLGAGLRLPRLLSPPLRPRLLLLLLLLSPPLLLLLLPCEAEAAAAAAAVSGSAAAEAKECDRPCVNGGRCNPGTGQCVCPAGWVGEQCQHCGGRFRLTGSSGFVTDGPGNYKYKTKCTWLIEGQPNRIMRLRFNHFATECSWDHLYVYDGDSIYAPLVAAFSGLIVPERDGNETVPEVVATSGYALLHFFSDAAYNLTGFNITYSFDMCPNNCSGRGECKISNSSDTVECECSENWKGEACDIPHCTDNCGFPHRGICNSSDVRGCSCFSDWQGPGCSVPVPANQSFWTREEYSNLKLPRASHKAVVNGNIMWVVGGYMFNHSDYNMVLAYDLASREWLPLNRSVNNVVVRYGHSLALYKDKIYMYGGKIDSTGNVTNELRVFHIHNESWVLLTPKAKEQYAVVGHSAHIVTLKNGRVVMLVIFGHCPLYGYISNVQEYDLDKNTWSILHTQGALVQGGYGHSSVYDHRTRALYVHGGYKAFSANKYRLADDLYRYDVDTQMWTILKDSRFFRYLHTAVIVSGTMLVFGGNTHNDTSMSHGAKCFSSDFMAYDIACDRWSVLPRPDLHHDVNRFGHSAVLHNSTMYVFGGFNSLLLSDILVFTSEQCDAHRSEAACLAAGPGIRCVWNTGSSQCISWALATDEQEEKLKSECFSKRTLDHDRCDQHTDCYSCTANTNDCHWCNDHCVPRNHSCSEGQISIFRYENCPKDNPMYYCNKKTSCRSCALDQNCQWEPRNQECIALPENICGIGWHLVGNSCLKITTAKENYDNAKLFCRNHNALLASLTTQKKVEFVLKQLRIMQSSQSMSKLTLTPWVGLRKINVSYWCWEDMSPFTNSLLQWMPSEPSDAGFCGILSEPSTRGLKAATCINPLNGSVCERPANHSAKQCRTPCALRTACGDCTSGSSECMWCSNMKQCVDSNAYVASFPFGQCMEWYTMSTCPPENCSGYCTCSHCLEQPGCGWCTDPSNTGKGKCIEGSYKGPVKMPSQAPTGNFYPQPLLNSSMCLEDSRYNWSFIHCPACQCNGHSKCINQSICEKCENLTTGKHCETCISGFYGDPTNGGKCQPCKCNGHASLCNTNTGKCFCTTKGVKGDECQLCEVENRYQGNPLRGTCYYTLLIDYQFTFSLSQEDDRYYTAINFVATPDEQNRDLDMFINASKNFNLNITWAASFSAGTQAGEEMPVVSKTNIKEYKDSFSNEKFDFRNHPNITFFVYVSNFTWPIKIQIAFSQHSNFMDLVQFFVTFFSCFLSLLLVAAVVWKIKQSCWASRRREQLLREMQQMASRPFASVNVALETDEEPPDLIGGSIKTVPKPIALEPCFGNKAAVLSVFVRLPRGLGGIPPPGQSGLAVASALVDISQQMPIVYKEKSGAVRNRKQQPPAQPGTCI
Sequence of UniProt Q9NUQ2 (Q9NUQ2 whole entry, looked up): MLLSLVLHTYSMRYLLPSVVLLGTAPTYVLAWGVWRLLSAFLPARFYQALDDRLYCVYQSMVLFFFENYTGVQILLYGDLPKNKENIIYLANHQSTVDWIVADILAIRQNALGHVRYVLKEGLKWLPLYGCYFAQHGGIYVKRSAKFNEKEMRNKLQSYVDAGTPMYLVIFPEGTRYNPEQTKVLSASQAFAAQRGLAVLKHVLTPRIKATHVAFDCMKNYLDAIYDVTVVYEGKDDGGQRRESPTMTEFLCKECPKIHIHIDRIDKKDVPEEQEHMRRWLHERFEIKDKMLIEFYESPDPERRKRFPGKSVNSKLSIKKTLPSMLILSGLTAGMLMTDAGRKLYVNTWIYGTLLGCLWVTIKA
Sequence of UniProt Q9Y6D6 (Q9Y6D6 whole entry, looked up): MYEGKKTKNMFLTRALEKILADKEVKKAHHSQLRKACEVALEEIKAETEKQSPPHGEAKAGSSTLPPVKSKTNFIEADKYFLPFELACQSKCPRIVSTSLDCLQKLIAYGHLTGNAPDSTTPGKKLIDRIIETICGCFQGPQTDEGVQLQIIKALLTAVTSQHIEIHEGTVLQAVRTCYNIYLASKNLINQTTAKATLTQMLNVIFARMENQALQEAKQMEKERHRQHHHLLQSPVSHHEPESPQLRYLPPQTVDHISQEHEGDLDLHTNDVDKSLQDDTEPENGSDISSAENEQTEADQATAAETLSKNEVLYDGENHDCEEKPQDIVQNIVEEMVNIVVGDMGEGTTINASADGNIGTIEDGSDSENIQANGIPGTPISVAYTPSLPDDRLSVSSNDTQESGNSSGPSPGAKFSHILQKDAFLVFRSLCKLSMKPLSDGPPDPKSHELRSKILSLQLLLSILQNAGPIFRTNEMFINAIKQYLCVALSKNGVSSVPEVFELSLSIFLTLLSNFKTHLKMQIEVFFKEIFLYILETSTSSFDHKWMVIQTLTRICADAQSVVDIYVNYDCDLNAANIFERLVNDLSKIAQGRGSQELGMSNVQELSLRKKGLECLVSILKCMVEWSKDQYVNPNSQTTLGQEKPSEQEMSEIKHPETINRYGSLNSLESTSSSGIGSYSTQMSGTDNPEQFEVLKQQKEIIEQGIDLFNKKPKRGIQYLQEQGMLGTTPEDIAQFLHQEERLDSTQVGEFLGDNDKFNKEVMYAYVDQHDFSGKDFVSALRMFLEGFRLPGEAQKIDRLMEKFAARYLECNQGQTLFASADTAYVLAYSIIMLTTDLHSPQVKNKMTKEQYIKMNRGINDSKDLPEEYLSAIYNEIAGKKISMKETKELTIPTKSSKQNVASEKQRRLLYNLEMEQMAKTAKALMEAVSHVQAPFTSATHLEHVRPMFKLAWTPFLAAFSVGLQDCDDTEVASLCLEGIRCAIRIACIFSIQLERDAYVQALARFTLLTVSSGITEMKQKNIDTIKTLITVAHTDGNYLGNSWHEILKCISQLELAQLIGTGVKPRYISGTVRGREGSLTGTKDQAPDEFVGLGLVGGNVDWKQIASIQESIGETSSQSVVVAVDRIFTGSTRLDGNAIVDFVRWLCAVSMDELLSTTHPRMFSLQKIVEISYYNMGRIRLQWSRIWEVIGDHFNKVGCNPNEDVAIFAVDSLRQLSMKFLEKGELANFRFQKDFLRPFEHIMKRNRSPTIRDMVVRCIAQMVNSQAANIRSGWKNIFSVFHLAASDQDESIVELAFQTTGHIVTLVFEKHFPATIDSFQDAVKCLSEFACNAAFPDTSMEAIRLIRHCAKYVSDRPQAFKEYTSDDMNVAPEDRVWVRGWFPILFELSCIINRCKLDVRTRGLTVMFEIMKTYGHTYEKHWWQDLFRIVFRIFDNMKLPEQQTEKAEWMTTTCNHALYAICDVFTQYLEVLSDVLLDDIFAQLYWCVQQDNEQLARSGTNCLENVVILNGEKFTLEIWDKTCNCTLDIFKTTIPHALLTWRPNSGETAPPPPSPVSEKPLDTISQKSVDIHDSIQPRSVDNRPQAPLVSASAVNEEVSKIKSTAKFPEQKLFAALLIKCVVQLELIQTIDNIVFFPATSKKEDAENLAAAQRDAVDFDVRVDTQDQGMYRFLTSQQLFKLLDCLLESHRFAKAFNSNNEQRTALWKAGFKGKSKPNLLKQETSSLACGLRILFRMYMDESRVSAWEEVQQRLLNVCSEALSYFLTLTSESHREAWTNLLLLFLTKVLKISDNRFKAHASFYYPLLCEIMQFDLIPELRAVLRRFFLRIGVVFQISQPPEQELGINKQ
Sequence of UniProt Q9Y2Y0 (Q9Y2Y0 whole entry, looked up): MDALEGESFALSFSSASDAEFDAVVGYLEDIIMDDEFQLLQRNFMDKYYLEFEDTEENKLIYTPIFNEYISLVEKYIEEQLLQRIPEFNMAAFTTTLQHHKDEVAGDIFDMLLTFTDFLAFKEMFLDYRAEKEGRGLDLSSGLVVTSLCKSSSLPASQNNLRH
Sequence of UniProt Q16864 (Q16864 whole entry, looked up): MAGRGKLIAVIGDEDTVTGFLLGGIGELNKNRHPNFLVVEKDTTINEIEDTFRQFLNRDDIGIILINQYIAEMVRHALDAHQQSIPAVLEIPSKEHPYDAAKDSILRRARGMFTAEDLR

Target	log2 fold change [1]	log2 fold change [2]	log2 fold change [3]	log2 fold change [4]	log2 fold change [5]	log2 fold change [6]	log2 fold change [7]	log2 fold change [8]	log2 fold change [9]	log2 fold change [10]
ALDH18A1 (UniProt P54886)	-0.281	0.08	-0.13	-0.036	-0.255	-0.323	0.024	0.032	-0.146	0.164
ATP6V1F isoform 2 (UniProt Q16864)	-0.303	0.034	-0.025	-0.031	0.309	0.138	0.06	-0.043	0.007	0.076
ARL2BP (UniProt Q9Y2Y0)	0.077	-0.128	-0.017	-0.038	-0.004	-0.166	0.006	0.044	0.101	-0.042
ALDH2 (UniProt P05091)	-0.047	-0.044	0.051	-0.038	0.056	-0.088	-0.039	0.022	0.033	-0.023
BRD8 isoform 2 (UniProt Q9H0E9)	-0.134	0.044	-0.11	0.042	0.037	0.113	0.004	-0.012	0.04	0.061
AASDH (UniProt Q4L235)	-0.04	0.07	0.142	-0.058	0.01	-0.066	-0.017	-0.034	-0.161	-0.236
ACSL3 (UniProt O95573)	0.009	-0.013	0.011	-0.024	0.043	-0.046	0.001	0.097	-0.033	-0.024
AIP (UniProt O00170)	0.031	0.039	0.075	-0.055	0.014	-0.058	0.064	0.038	-0.024	0.011
ACBD6 (UniProt Q9BR61)	0.386 (active)	-0.36	-0.041	0.075	-0.026	0.076	0.032	0.082	-0.048	-0.14
AARS2 (UniProt Q5JTZ9)	0.017	-0.04	0.138	-0.03	0.053	-0.058	-0.039	0.036	0.026	-0.223 (active)
BYSL (UniProt Q13895)	-0.003	-0.049	0	0.05	-0.041	-0.012	0.1	0.135	0.037	-0.094
ATP6V1H (UniProt Q9UI12)	-0.045	-0.199	0.019	0.003	0.018	0.021	0.06	0.014	0.038	-0.089
ATG4B isoform 2 (UniProt Q9Y4P1)	0.078	-0.361	0.056	-0.004	-0.024	-0.12	-0.286	0.184	0.003	-0.277
ACO2 (UniProt Q99798)	0	-0.022	0.102	-0.085	0.03	-0.088	-0.024	0.078	-0.026	0.041
BAP1 (UniProt Q92560)	0.07	-0.078	0	0.126	-0.089	0.076	0.079	0.085	0.112	-0.043
ATRN (UniProt O75882)	-0.049	0.01	0.116	0.087	-0.028	-0.002	-0.003	0.071	-0.238	
ACP1 (UniProt P24666)	0.077	-0.063	-0.033	0.165	0.021	-0.083	0.108	0.324	0.141	
AGRN (UniProt O00468)	-0.078	-0.01	-0.073	-0.021	-0.162	-0.012	0.026	0.24	0.062	0.009
ARFGEF1 (UniProt Q9Y6D6)	0.03	-0.135	0.022	0.052	0.021	-0.014	0.049	0.004	0.067	-0.024
ATIC (UniProt P31939)	0.108	0.092	0.101	-0.083	0.023	0.066	0.018	-0.015	-0.029	0.096
ANKZF1 (UniProt Q9H8Y5)	0.031	-0.037	-0.135	0.174	-0.15	0.007	0.021	-0.068	-0.059	-0.349
AHCYL1 (UniProt O43865)	0.097	0.018	0.038	0.02	-0.005	0.02	0.007	-0.036	-0.045	-0.015
BZW2 (UniProt Q9Y6E2)	0.006	-0.146	0.096	-0.037	-0.001	-0.218	0.011	0.047	-0.047	-0.072
ARL6IP6 (UniProt Q8N6S5)	0.046	-0.016	0.017	-0.042	-0.005	-0.008	-0.22	-0.042	0.03	0.175
ASH2L (UniProt Q9UBL3)	0.008	0.126	0.046	0.058	0.028	0.004	0.068	0.02	-0.068	0.036
BOP1 (UniProt Q14137)	-0.008	0.11	-0.153	0.064	-0.113	0.025	0.007	0.134	-0.008	-0.114
AGPAT5 (UniProt Q9NUQ2)	0.035	-0.117	0.151	-0.014	0.065	-0.09	0.002	-0.029	0.001	-0.145
BLOC1S3 (UniProt Q6QNY0)	-0.001	0.014	0.116	0.065	0.068	-0.132	-0.012	-0.052	-0.038	0.012
